In PubChem BioAssay AID662 (National Center for Advancing Translational Sciences (NCATS), 2007):
Out of some 71,000 compounds screened, about 1,800 (2.5%) were called active. Another 26% or so got no clear call; they are omitted. The sample holds actives, similar compounds and a random draw of the others, so the mix is not that of the screen. The call rests on the fitted dose curve; in most records, active means well fitted activation curve with a large enough effect in the signal ratio, with a control signal flat (not every such curve was filed as active); inconclusive means small, poorly fitted or top-dose-only effect, or effect the other way, or a change in a side signal; inactive means flat fitted curve, though single readings scatter; the % refers to the signal ratio.

Test: Cell signaling CRE-BLA (Fsk stim); on Activity change, negative = inhibition: % of control where 0% means no effect
Details: CHO CRE-bla reporter (cAMP response element driving beta-lactamase), forskolin EC10, beta-lactamase ratio; series mostly up to 38.2 µM
Method in brief: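 Cells were plated overnight at 37 °C, exposed to compound titrations plus EC10 NKH 477 for 3 h, then given CCF4 dye for 2 h at room temperature. Blue/green (460/530 nm) ratio was converted to %Activity and AC50 values calculated.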
Potency means the concentration at half of the fitted maximal effect.

Potency, inactive:
COc1ccccc1NC(=O)C1=C(C)NC2=C(C(=O)CCC2)C1c1ccc(C)o1 (centres undefined), C/C=C/C=C/C(=O)O, Fc1ccc(-c2ccc(-c3nn4c(-c5ccco5)nnc4s3)o2)cc1, Cc1ccc(CCn2c3c(c4ccccc42)CN(C)CC3)cn1, C[C@@H]1O[C@@H](O[C@@H]2[C@@H](O)[C@H](OCCc3ccc(O)c(O)c3)O[C@H](CO[C@@H]3O[C@H](CO)[C@@H](O)[C@H](O)[C@H]3O)[C@H]2OC(=O)/C=C/c2ccc(O)c(O)c2)[C@H](O)[C@H](O)[C@H]1O, COC(=O)c1ccc(CSc2ccccc2C)o1, CCCC(Cl)CCCC(Cl)CCC(Cl)CCC(Cl)CCC(Cl)CCCC(Cl)CCC (centres undefined), COC(=O)[C@@]1(Cc2ccccc2)[C@H]2c3cc(C(=O)N(C)C)n(CCSCCO)c3C[C@H]2CN1C(=O)c1ccccc1, COc1ccccc1-n1c(CNC(=O)c2ccccc2)nnc1SCC(=O)Nc1nnc(C)s1, COC(=O)CCCCCN1C(=O)NC(c2ccc(-c3ccccc3)cc2)C(C(=O)OCc2ccccc2)=C1C (centres undefined), COCCOC(=O)C1=C(C)NC(=O)NC1c1ccc(Cl)cc1 (centres undefined), OC(CCl)CCl, COc1ccc(CNc2ncncc2-c2ccccc2OC)c(OC)c1, CCn1c(SCC(=O)Nc2nccs2)nnc1-c1ccncc1, CCn1c(COc2ccc(OC)cc2)nnc1SCC(=O)Nc1cc(OC)ccc1OC, COc1ccccc1CNC(=O)CCn1c(=O)sc2ccccc21, COC(=O)C(C)Sc1nc2c(c(=O)n(C)c(=O)n2C)n1Cc1cccc(C)c1 (centres undefined), CC1C(c2ccccc2)=[N+]([O-])C2(CCCC2)N1O (centres undefined), CCCCCCN(C(=O)CCCCCN1C(=O)NC(c2ccc(C(F)(F)F)cc2)C(C(=O)OCc2ccccc2)=C1C)C(C(=O)NCCCC)c1ccc(OCC(=O)OC)c(C(=O)OC)c1 (centres undefined), CSc1nnc(-c2ccncc2)n1CCCN1CCCC1=O, C=CCn1c(C(C)NC(=O)CC)nc2ccccc21 (centres undefined), CCCC(C(=O)N1CCOCC1)N1C(=O)C2C3C=CC(C3)C2C1=O (centres undefined), C/C(=C\C(=O)c1cccnc1)Nc1ccc(C)c(C)c1, CCOC(=O)CNC(=O)c1nn(-c2cccc(OC)c2)c(=O)c2ccccc12, CSc1nnc(CNC(=O)c2ccccc2)n1-c1ccc(F)cc1, COc1ccc(N2CCN(C(=O)CSc3ncnc4c3cnn4-c3ccc(OC)cc3)CC2)cc1, O=C(O)c1nccnc1C(=O)Nc1ccc(Br)cn1, Cc1ccc2nc(-c3ccccc3)cc(C(=O)O)c2c1, CCCCCCCCCCCC(=O)O, Cc1nc(SC(C)C)[nH]c(=O)c1Cc1ccccc1, CC(C)(C)NC(=O)c1cc(NC(=O)c2ccco2)cc(NC(=O)c2ccco2)c1, CC(Sc1nc2ccccc2c(=O)n1Cc1ccco1)C(=O)c1ccccc1 (centres undefined), Cc1ccc2c(NC(=O)C3CC3)cccc2n1, CC1CCN(c2nc3c(c(=O)[nH]c(=O)n3C)n2CCCc2ccccc2)CC1, COc1ccc(CNc2ncncc2-c2ccccc2C)c(OC)c1, CCOC(=O)c1c(-n2cnnn2)sc(C)c1C, c1ccc(Oc2ccccc2)cc1, O=C(Cl)c1ccccc1[N+](=O)[O-], CCCCCCOC(=O)NCC(O)c1ccccc1 (centres undefined), C=CCOC(=O)COCCC(C)C, COc1ccc(OCc2ccc(-c3nc4ccccc4c(=O)n3N)o2)cc1, CCCCC(CC)CN (centres undefined), CNC(=O)C1(C)C=CC2(CCCCC2)N1C(C)=O (centres undefined), O=C(OCCO)c1cc(Cl)c(C(=O)OCCO)cc1Cl, CC(C)CCNc1nc(N2CCCC2)c2c(c1C#N)CCN(C)C2, CCOC(=O)C1CCN(C(=O)Nc2ccc(Cl)cc2)CC1, c1cncc(CNc2ccnc(-c3ccc4c(c3)OCO4)n2)c1, CCOC(=O)C1CCN(C(=O)c2oc3ccc(S(=O)(=O)N4CCCCCC4)cc3c2C)CC1, CCOC(=O)c1sc(NC(=O)CCN2CCOCC2)c(C(=O)OCC)c1C, CCOc1ccc(C(=O)Nc2cc(OC)ccc2OC)cc1, Cc1cc(N=CC2=C(O)CCCC2=O)no1

Potency, active:
CCOc1ccc(Cn2c(SCCCCC#N)nc3c2c(=O)n(C)c(=O)n3C)cc1OCC 10 µM, Cc1nn(-c2ccccc2)c2sc(C(=O)N(Cc3ccco3)C(C)C(=O)NC(C)(C)C)cc12 (centres undefined) 1.58 µM, Cc1cc(C)c2nc(N3CCCC3)c(C#N)cc2c1 10 µM, Cc1cnc(CNc2nc(-c3cccnc3)nc3ccccc23)cn1 12.6 µM, Cc1cc(C)c2c(n1)nn1c(-n3ccnc3)cc(C)nc21 6.31 µM, CCOc1cccc(-n2nnnc2-c2ccc(OC)cc2)c1 12.6 µM, C=CCn1c2ccccc2c2nnc(SC(CC)C(=O)Nc3nc(C)c(C(=O)OCC)s3)nc21 (centres undefined) 1.26 µM, CCn1c(SCC(=O)Nc2cc(C)c(Cl)cc2OC)nnc1-c1ccco1 12.6 µM, COc1ccc(-c2nc3cnc(Oc4ccccc4)nc3n(Cc3cccs3)c2=O)cc1 3.98 µM, O=C(Nc1ccccc1N1CCCCC1)c1ccc2nccnc2c1 10 µM, COc1cc(-c2nn3c(-c4cccc(C)c4)nnc3s2)cc(OC)c1OC 1.58 µM, COC(=O)Nc1nc2ccc(Sc3ccccc3)cc2[nH]1 2.51 µM, COc1cccc(Cn2c(=O)c(-c3ccccc3)nc3cnc(OC)nc32)c1 10 µM, COc1ccc(N2CCN(C(=O)CSc3nc4cc(OC)c(OC)cc4cc3C#N)CC2)cc1 10 µM, COc1ccc(CNc2ncnc3ccc(-c4cccnc4)cc23)c(OC)c1 1 µM, COC(=O)c1c(NC(=O)CSc2nncs2)sc2c1CCCCC2 6.31 µM

Activity change, negative = inhibition, inactive:
CCOc1ccccc1N(CC(=O)Nc1ccccc1C(=O)OC)S(C)(=O)=O 12.2% [at 7.6 µM], O=C(O)CCSc1nnc(-c2ccccc2)n1-c1ccccc1 13.7% [at 7.6 µM]
